The values below come from PubChem BioAssay (NCATS).

Results filed as inconclusive are left out. The source made the active and inactive calls. Calls come from the whole dose curve; as a rule, active = well fitted inhibition curve with a large enough effect; inconclusive = small, poorly fitted or top-dose-only effect; inactive = no such curve, though single readings can be large or run the other way.
Potency is the fitted concentration of half-maximal effect.

Sequence of Cytochrome P450 3A4 (Homo sapiens) (P08684 whole entry, looked up): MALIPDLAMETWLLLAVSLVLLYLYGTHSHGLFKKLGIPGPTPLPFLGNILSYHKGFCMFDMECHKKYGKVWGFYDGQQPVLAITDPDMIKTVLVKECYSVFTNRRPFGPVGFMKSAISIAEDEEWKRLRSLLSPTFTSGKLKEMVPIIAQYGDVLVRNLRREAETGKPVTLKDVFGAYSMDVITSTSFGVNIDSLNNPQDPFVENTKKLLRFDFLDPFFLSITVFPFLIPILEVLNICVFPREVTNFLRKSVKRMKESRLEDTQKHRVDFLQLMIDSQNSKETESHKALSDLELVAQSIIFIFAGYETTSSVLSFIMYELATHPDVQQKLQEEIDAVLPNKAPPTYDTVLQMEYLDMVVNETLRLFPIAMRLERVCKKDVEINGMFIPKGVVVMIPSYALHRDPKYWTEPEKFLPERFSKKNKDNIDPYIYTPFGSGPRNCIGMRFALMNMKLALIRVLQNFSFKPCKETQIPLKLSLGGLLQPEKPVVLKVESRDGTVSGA

In the assay the target is Cytochrome P450 3A4 (Homo sapiens) (UniProt P08684). Kind of assay: qHTS Assay for Inhibitors and Substrates of Cytochrome P450 3A4 (AID 884). Note: nearly all actives have a fitted effect of over 50% in size. As to conditions: recombinant CYP3A4, Luciferin-PPXE luminescence; series mostly up to 57.1 µM. The gist of the method:
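20 nM human CYP3A4 with 25 uM Luciferin-PPXE (at KM) in 200 mM KPO4, preincubated 10 min with compound; NADPH regeneration started a 60 min RT reaction. Luciferin detected by luminescence, normalized to 57 uM ketoconazole as full inhibition.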
(In general: qHTS replaces the single test concentration by a dilution series.)
On to `COC(=O)c1cccc(C23CC4(C2)[C@H](CN(CC2CCCCC2)[C@@H]4c2ccccc2)C3c2ccccc2)c1` (stereo partly specified), for which the Potency is 15.8 µM (active). On to `CN1C[C@@H]2C(c3ccc(Cl)nc3)C3(c4cccnc4)CC2(C3)[C@H]1c1ccccc1` (stereo partly specified), for which the Potency was 7.94 µM (active).

Turning to `[C-]#[N+]/C(C#N)=C\c1cc(C(C)(C)C)c(O)c(C(C)(C)C)c1`, the Potency is 3.98 µM (active). Turning to `CNC1=C(Cl)C(=O)c2ccncc2C1=O`, the Potency is 1.58 µM (active). The result for `COCCN=C1OC(=O)N2C(=O)C3=C4C(C[C@H]5C(=O)N(CC(=O)OC)C(=O)[C@H]5[C@H]4[C@@]12Cc1ccccc1)[C@H]1C(=O)N(CC(=O)OC)C(=O)[C@H]1[C@H]3C` (stereo partly specified) reads 15.8 µM (active).

In the case of `CCC1=C(OC(=O)N(CC)CC)N2C(=O)OC(=NCCOC)[C@]2(Cc2ccccc2)[C@H]2C1=CC[C@H]1C(=O)NC(=O)[C@H]12`, the Potency is 6.31 µM (active). The figure for `COC(=O)c1ccc(C(NC(=O)OCc2ccccc2)/C(=C/[C@@H](C)C(=O)NCc2cc(C)on2)c2cccnc2)cc1` (stereo partly specified) is 1.58 µM (active); for `COC(=O)[C@@H]1C[C@@]2(O)[C@@H](O)[C@@H](O)[C@@H](O)C[C@H]2N1CC(c1ccccc1)c1ccccc1` it is 3.16 µM (active). The figure for `COC(=O)[C@@H]1C[C@@]2(O)[C@@H](O)[C@@H](O)[C@@H](O)C[C@H]2N1Cc1cc(OC)cc(OC)c1` is 3.16 µM (active); for `CCCNC(=O)OC[C@@H]1O[C@H](CCO/N=C(\C)CCN2CCCCc3nc(C)c(C)cc32)C=C[C@@H]1Oc1ccc(OC)cc1` it is 3.16 µM (active).

`O=C1[C@H]2[C@H]3[C@H](O)[C@H](O)C/C(=N/OCc4ccccc4)[C@@H]3CC[C@@H]2C(=O)N1Cc1ccc2c(c1)OCO2`: the Potency is 2 µM (active).
